The nature of experiment [1]: E. coli DRC41 culture turbidity changes, primary screen, E. coli filamentation inducer project, strain DRC41, OD650, 48 h (AID 1152).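 Also: E. coli MC1000 strain DRC41 lacking acrAB efflux pump and sulA.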 To be noted: E. coli DRC41 (acrAB sulA), higher = more signal, called active from +8 up or from −8 down.
Experiment [2] can be described thus: small-molecule binders of probe aLefty1, primary screen, biochemical, small-molecule microarray, 635/667 nm fluorescence (AID 1153).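 Also: score merges spot fluorescence with signal-to-noise ratio from the scanned slide images.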 To be noted: higher = more signal.
Experiment [3] is described as follows: PSAC antagonists in infected red cells, primary screen, cell-based, P. falciparum Indochina, OD700, 1 h (AID 1154). To be noted: P. falciparum Indochina infected RBC osmotic lysis, higher = more signal, called active from +8 up or from −8 down.
Experiment [4] can be described thus: PSAC antagonists in infected red cells, primary screen, cell-based, P. falciparum Indochina, OD700, 2 h (AID 1155).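 Also: lysis reports solute entry through the parasite surface anion channel PSAC; channel blockers reduce lysis of infected cells.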 To be noted: P. falciparum Indochina infected erythrocytes, osmotic lysis OD700; higher = more signal, called active from +8 up or from −8 down.
Experiment [5] in a line: osmotic lysis modulators in infected erythrocytes, primary screen, PSAC antagonist project, cell-based, P. falciparum Indochina, OD700, 3 h (AID 1156). To be noted: higher = more signal, called active from +8 up or from −8 down.
Experiment [6] in a line: PSAC antagonists in infected red cells, primary screen, cell-based, P. falciparum Indochina, OD700, 18 h (AID 1157). The following applies: P. falciparum Indochina infected erythrocytes, osmotic lysis OD700, 18 h; higher = more signal, called active from +8 up or from −8 down.
Experiment [7] is described as follows: modulators of S6 phosphorylation in cells, primary screen, cell-based, A549, cytoblot, luminescence, serum-stimulated (AID 1158).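 Also: serum-stimulated A549 lung adenocarcinoma cells; signal is phosphorylated S6 detected by cytoblot immunostaining with HRP secondary.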 The following applies: A549 phospho-S6 cytoblot, 5 h, higher = more signal.
Experiment [8] concerns the target NADPH oxidase 2 (Homo sapiens) (UniProt P04839). Put plainly: NOX2-dependent H2O2 signal modulators, primary screen, NOX inhibitor project, cell-based, HEK293-NOX2, PMA-stimulated, Amplex Red fluorescence (AID 1159). Also: test concentration not given here. The following applies: 45 min, higher = more signal, called active from +8 up or from −8 down.
Experiment [9] addresses NADPH oxidase 4 (Homo sapiens) (UniProt Q9NPH5). Put plainly: NOX4-dependent H2O2 signal modulators, primary screen, NOX inhibitor project, cell-based, HEK293-NOX4, tetracycline-induced, Amplex Red fluorescence (AID 1160). To be noted: 45 min, higher = more signal, called active from +8 up or from −8 down.
The target of experiment [10] is NADPH oxidase 5 (Homo sapiens) (UniProt Q96PH1). In words: NOX5-dependent H2O2 signal modulators, primary screen, NOX inhibitor project, cell-based, HEK293-NOX5, Amplex Red fluorescence (AID 1161). To be noted: HEK293-NOX5, ionomycin, 45 min, higher = more signal.
Chain of NADPH oxidase 5 (Homo sapiens) (Q96PH1 whole entry, looked up): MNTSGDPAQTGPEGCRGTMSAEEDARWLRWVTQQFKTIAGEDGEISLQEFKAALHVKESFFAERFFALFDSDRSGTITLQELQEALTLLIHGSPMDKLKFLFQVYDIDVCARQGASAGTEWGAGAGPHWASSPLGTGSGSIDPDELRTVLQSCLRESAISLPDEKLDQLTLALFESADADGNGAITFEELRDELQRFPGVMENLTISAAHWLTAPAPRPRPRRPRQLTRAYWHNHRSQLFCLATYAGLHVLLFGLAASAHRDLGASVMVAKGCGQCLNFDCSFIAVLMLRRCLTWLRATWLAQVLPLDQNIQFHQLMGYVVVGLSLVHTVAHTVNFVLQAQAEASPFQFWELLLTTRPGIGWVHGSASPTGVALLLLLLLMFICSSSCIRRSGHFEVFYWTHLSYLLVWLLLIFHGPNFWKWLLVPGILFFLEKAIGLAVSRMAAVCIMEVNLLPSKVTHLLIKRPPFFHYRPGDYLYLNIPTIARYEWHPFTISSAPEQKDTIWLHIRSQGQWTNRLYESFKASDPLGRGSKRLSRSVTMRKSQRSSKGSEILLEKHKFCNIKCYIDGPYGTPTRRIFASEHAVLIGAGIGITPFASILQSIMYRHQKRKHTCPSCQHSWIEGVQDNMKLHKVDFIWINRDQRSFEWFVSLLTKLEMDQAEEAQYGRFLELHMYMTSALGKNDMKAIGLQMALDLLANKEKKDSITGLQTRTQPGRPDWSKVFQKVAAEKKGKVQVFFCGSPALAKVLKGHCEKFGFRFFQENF
Experiment [11] can be described thus: A549 cell viability effects, profiling panel, calcein-AM fluorescence, 48 h, basal (AID 1162). Also: test concentration not given here. To be noted: higher = more signal.
Experiment [12] is described as follows: adipocyte viability effects, profiling panel, cell-based, 3T3-L1 adipocytes, calcein-AM fluorescence, 48 h, basal (AID 1163). Also: test concentration not given here. To be noted: 3T3-L1 adipocytes viability, higher = more signal.
A short description of experiment [13]: HepG2 cell viability effects, profiling panel, calcein-AM fluorescence, 48 h, basal (AID 1164). Also: test concentration not given here. The following applies: higher = more signal.
The nature of experiment [14]: MM1S cell viability effects, profiling panel, calcein-AM fluorescence, 48 h, basal (AID 1165).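 Also: viability of MM1S multiple myeloma cells under basal unstimulated conditions; test concentration not given here.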 To be noted: higher = more signal.
Experiment [15] in a line: basal RPMI8226 viability, no added stimulus, profiling panel, cell-based, calcein-AM fluorescence, 48 h, PK04 Diversity Set (AID 1166).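 Also: cells grown under basal conditions without added stimulus; test concentration not given here.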 The following applies: RPMI8226 myeloma viability, higher = more signal.
Experiment [16] in a line: basal HepG2 mitochondrial membrane potential changes, profiling panel, cell-based, JC-1 fluorescence, 24 h, 100 nL compound (AID 1167). Also: test concentration not given here. The following applies: higher = more signal.
A short description of experiment [17]: basal 3T3-L1 adipocyte mitochondrial potential changes, profiling panel, cell-based, JC-1 fluorescence, 3T3-L1 adipocytes, 24 h, 100 nL compound (AID 1168). Also: test concentration not given here. To be noted: JC-1 mitochondrial fluorescence, higher = more signal, called active from +8 up or from −8 down.
Experiment [18] is described as follows: basal RPMI8226 mitochondrial membrane potential changes, profiling panel, cell-based, JC-1 fluorescence, 24 h, 100 nL compound (AID 1169). Also: test concentration not given here. To be noted: RPMI8226 myeloma, JC-1 mitochondrial potential fluorescence, higher = more signal.
Experiment [19] in a line: basal MM1S mitochondrial membrane potential changes, profiling panel, cell-based, JC-1 fluorescence, 24 h, 100 nL compound (AID 1170). Also: test concentration not given here. The following applies: higher = more signal.
The nature of experiment [20]: A549 lung cancer cell viability effects, profiling panel, resazurin fluorescence, 24 h, PK04 Diversity Set (AID 1171). Also: test concentration not given here. To be noted: higher = more signal, called active from +8 up or from −8 down.

Structures are written as SMILES. The source made the active and inactive calls.

Chain of NADPH oxidase 4 (Homo sapiens) (Q9NPH5 whole entry, looked up): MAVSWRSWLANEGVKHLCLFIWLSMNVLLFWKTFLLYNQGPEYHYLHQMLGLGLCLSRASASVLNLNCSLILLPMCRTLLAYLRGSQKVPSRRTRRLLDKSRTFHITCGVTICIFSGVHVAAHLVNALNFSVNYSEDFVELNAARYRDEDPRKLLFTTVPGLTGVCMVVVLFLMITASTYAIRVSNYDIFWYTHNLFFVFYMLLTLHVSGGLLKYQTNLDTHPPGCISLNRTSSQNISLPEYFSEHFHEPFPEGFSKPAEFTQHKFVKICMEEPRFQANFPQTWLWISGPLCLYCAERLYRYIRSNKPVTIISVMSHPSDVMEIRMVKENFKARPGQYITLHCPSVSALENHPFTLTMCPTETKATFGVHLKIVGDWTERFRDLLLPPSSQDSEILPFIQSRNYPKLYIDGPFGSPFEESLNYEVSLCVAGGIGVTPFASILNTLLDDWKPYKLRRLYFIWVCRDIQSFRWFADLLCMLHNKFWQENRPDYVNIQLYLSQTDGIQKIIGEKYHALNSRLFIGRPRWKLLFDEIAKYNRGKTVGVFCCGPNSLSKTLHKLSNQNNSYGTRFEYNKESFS
Chain of NADPH oxidase 2 (Homo sapiens) (P04839 whole entry, looked up): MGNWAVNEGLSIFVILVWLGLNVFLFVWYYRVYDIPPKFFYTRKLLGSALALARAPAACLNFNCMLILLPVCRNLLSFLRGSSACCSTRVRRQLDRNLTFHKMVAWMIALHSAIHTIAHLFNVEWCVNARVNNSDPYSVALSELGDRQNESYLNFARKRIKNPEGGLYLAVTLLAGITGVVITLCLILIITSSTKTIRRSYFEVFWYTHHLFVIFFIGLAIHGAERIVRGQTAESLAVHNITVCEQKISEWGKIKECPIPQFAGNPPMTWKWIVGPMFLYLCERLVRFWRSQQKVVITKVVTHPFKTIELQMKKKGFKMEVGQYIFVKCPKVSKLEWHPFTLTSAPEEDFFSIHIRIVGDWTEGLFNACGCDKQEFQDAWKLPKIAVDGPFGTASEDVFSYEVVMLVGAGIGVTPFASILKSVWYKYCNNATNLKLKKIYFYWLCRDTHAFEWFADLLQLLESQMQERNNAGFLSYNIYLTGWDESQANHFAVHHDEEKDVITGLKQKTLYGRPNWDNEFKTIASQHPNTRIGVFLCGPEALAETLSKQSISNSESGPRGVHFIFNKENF

Turning to `COc1cc(C(O)C2C=CC3C(=O)N(c4ccccc4)C(=O)C3N2Nc2ccccc2F)cc(OC)c1OC` (stereo not given), the z-score is -1.19 (inactive) in experiment [1]; 5.94 (inactive) in [3]; 1.25 (inactive) in experiment [4]; -0.276 (inactive) in [5]; 0.462 (inactive) in experiment [6]; -1.01 in [7]. The z-score in experiment [8] was -1.67 (inactive); in experiment [9], -4.07 (inactive); in experiment [10] it was -3.16; in experiment [11], 0.0221; in experiment [12], -0.603; in [13], -0.162. In addition, the z-score in experiment [14] was -1.76; in experiment [15], -1.63; in experiment [16], -1.15; in experiment [17], -1.01 (inactive); in experiment [18], 0.446; in experiment [19] it was 0.142. Moreover, the z-score in experiment [20] was -0.28 (inactive). Further, in [2], the composite z-score came out at 0.149.

For the compound `C=C(COC)/C(=C/C[C@H](OC(C)=O)c1ccccc1OCCO)c1cc(C(=O)OC)ccc1OC`, the z-score in experiment [1] is 0.311 (inactive); in experiment [3], 8.11 (active); in [4] it was 1.02 (inactive); in experiment [5], 0.454 (inactive); in experiment [6], -0.897 (inactive); in experiment [7] it was 1.52. Further, the z-score in experiment [8] was -0.688 (inactive); in experiment [9], 0.0021 (inactive); in experiment [10] it was -1.97; in experiment [11], -0.168; in [12], 1.66; in [13], -0.63. Further, the z-score in [14] is -3.06; in [15] it was -1.74; in experiment [16] it was 0.532; in [17] it was -0.112 (inactive); in experiment [18], 0.0983; in experiment [19] it was -1.29. Moreover, the z-score in [20] was -0.0553 (inactive). Also, the composite z-score in [2] was -0.145.

With `CCOC(=O)c1cn(C[C@H](Cc2ccccc2)NC(=O)N[C@H](CO)CCc2oc(C(C)=O)c(C(=O)OC)c2C(=O)OC)nn1`, the z-score in experiment [1] was -0.427 (inactive); in experiment [3], 1.14 (inactive); in experiment [4] it was -1.06 (inactive); in [5] it was 0.661 (inactive); in experiment [6], -0.473 (inactive); in [7] it was 0.0878. Besides, the z-score in experiment [8] was -3.04 (inactive); in [9], -3.25 (inactive); in experiment [10], -1.9; in experiment [11] it was -0.462; in [12], 1.16; in experiment [13], 0.0702. Besides, the z-score is -0.0594 in [14]; -1.88 in [15]; -1 in experiment [16]; 0.871 (inactive) in [17]; -0.44 in experiment [18]; -0.0478 in experiment [19]. Also, the z-score in experiment [20] was -0.636 (inactive). Further, in experiment [2], the composite z-score came to 0.143.

`COc1cc(C(O)C2C=CC3C(=O)N(c4ccccc4)C(=O)C3N2Nc2ccccc2)cc(OC)c1OC` (stereo not given): the z-score was -0.915 (inactive) in [1]; 26.2 (active) in [3]; 12.1 (active) in [4]; 1.18 (inactive) in experiment [5]; 1.73 (inactive) in experiment [6]; -0.817 in [7]. In addition, the z-score in experiment [8] was -1.61 (inactive); in [9], -3.49 (inactive); in [10], -3.2; in [11] it was -0.591; in experiment [12], -1.66; in experiment [13], -0.342. Moreover, the z-score in experiment [14] was 0.294; in experiment [15], -0.0482; in experiment [16], -2.43; in experiment [17] it was -1.22 (inactive); in experiment [18], -0.953; in experiment [19], -0.116. The z-score in experiment [20] is -0.427 (inactive). Also, the composite z-score in experiment [2] was found to be 0.501.

For the compound `COC(=O)[C@@]1(Cc2ccc(F)cc2)[C@H]2c3cc(C(=O)N4CCCC4)n(CCc4ccccn4)c3C[C@H]2CN1C(=O)c1ccccc1`, the z-score in experiment [1] is -1.04 (inactive); in [3], 1.8 (inactive); in [4], 0.408 (inactive); in [5], 0.394 (inactive); in [6] it was 0.446 (inactive); in experiment [7] it was -0.697. Besides, the z-score in [8] was 0.557 (inactive); in experiment [9], -0.279 (inactive); in experiment [10], -0.188; in [11], 0.19; in experiment [12], -0.0629; in [13], 0.278. Also, the z-score in experiment [14] is -0.118; in experiment [15], -0.431; in experiment [16], 1.98; in experiment [17], -0.962 (inactive); in [18], -0.815; in experiment [19], -0.515. Moreover, in experiment [20], the z-score was 0.182 (inactive). The composite z-score in experiment [2] is 0.413.

As for `O=C1C2C=CC(C(O)c3ccc([N+](=O)[O-])cc3)N(Nc3ccccc3F)C2C(=O)N1c1ccccc1` (stereo not given), the z-score was -1.36 (inactive) in [1]; 9.91 (active) in experiment [3]; 0.885 (inactive) in experiment [4]; 0.458 (inactive) in experiment [5]; 0.586 (inactive) in [6]; -0.888 in [7]. Also, the z-score in experiment [8] is -2.54 (inactive); in [9], -4.13 (inactive); in [10] it was -3.11; in experiment [11], -0.353; in experiment [12], -0.923; in experiment [13], -1.16. For the same compound, the z-score was 0.375 in experiment [14]; -0.958 in [15]; -1.5 in [16]; -2.27 (inactive) in [17]; -0.268 in [18]; -0.127 in experiment [19]. In experiment [20], the z-score is -0.364 (inactive). Also, the composite z-score in [2] was 0.0625.

`[N-]=[N+]=Nc1ccccc1C[C@]1(C(=O)N2CCOCC2)N=C(c2ccc(OCCCO)cc2)O[C@H]1c1ccccc1N=[N+]=[N-]`: the z-score in [1] was 1.76 (inactive); in experiment [3] it was 30.7 (active); in experiment [4], 25.3 (active); in experiment [5] it was 1.18 (inactive); in experiment [6] it was 6.73 (inactive); in experiment [7], 2.28. Further, the z-score in [8] was -2.86 (inactive); in experiment [9], 0.383 (inactive); in experiment [10], -2.57; in experiment [11], 0.961; in experiment [12], 0.744; in experiment [13], -0.621. Also, the z-score in experiment [14] is -1.77; in [15] it was -2.98; in [16], 1.81; in experiment [17], -0.0199 (inactive); in [18] it was -1.01; in experiment [19] it was -2.03. Further, in experiment [20], the z-score was -2.16 (inactive). In addition, the composite z-score in [2] was 0.15.

Take `CN(C)CCCC[C@@H]1NC(=O)[C@H]2C[C@@H](C(=O)O)[C@@H](c3ccc(O)cc3)N2C1=O`: the z-score in [1] is 2.2 (inactive); in [3] it was 3.21 (inactive); in experiment [4], 0.73 (inactive); in experiment [5], -2.43 (inactive); in experiment [6], -0.849 (inactive); in experiment [7] it was 0.651. In addition, the z-score in experiment [8] was 0.485 (inactive); in experiment [9] it was -1.06 (inactive); in experiment [10], 1.4; in experiment [11], 0.151; in [12] it was 1.73; in [13], 0.326. In addition, the z-score in [14] was -1.24; in experiment [15] it was -0.817; in experiment [16], -0.0533; in [17], 0.419 (inactive); in experiment [18], -0.693; in [19] it was 0.38. Also, in experiment [20], the z-score is -0.569 (inactive). In experiment [2], this compound registered a composite z-score of 2.57.

On to `O=C1C=C(c2ccccc2)C(=O)C2=C1CC([C@H]1Oc3ccccc3S(=O)(=O)N3CCC[C@@H]13)=CC2`, for which the z-score was -0.0139 (inactive) in [1]; 2.36 (inactive) in experiment [3]; 0.445 (inactive) in experiment [4]; -0.299 (inactive) in experiment [5]; 0.0841 (inactive) in experiment [6]; -0.154 in experiment [7]. Further, the z-score was -0.368 (inactive) in [8]; -3.24 (inactive) in experiment [9]; -2.66 in experiment [10]; -0.653 in experiment [11]; -0.17 in experiment [12]; -1.05 in experiment [13]. The z-score in experiment [14] was -3.2; in experiment [15], -3.99; in experiment [16] it was -3.49; in experiment [17] it was -2.49 (inactive); in [18] it was -1.16; in experiment [19], -2.67. Besides, the z-score in [20] was -0.0039 (inactive). Also, the composite z-score in [2] was -0.101.

The record behind these values is PubChem BioAssay.
